From PubChem BioAssay
Only a selection was taken, and hits are over-represented in it overall.
nsP2pro inh – blocks chikungunya virus nsP2 protease peptide cleavage | Q8JUX6 | FRET peptide cleavage, nsP2pro, fluorescence 1 h | Potency, µM (highest dose often 24.9 µM), without a hit: at the highest dose activity change, negative = inhibition, usual class: inhibitors | 1.1% of 31,000 active | AID 1964107; also: nearly all actives have a fitted effect of over 60% in size
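Purified recombinant nsP2pro (150 nM final) in 10 mM Tris-HCl pH 8.0 with 0.01% Tween 20 was preincubated 15 min at room temperature with compound (7 concentrations, up to 25 uM). FRET peptide 2 substrate (2.5 uM final) was then added; fluorescence was read after 1 h.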
nsP2 cell sec – cell-based CHIKV nsP2 protease inhibition, secondary; Potency, µM (top dose mostly 51.1 µM), inactives show top-dose activity change, negative = inhibition, hits mostly inhibitors; AID 1964100; 10% of 450 active; cell-based CHIKV nsP2 protease reporter assay; shares compounds with nsP2pro inh; also: nearly all actives have a fitted effect of over 70% in size
NSP2 full ctr – full-length CHIKV NSP2 protease inhibition, selectivity; shares compounds with nsP2pro inh; Full-length CHIKV NSP2 protease enzymatic counterscreen; Potency, µM (doses to about 50.7 µM), inactives show at the top dose activity change, negative = inhibition, usual class: inhibitors; 39% of 410 active; also: nearly all actives have a fitted effect of over 65% in size
Furin counter – inhibits human furin in a CHIKV nsP2 protease selectivity counterscreen; shares compounds with nsP2pro inh; Recombinant human furin enzymatic counterscreen, fluorogenic substrate; Potency, µM (series often up to 50.6 µM), without a hit: top-dose activity change, negative = inhibition, hits mostly inhibitors; 6% of 410 active
Target sequence (P09958 whole entry, looked up): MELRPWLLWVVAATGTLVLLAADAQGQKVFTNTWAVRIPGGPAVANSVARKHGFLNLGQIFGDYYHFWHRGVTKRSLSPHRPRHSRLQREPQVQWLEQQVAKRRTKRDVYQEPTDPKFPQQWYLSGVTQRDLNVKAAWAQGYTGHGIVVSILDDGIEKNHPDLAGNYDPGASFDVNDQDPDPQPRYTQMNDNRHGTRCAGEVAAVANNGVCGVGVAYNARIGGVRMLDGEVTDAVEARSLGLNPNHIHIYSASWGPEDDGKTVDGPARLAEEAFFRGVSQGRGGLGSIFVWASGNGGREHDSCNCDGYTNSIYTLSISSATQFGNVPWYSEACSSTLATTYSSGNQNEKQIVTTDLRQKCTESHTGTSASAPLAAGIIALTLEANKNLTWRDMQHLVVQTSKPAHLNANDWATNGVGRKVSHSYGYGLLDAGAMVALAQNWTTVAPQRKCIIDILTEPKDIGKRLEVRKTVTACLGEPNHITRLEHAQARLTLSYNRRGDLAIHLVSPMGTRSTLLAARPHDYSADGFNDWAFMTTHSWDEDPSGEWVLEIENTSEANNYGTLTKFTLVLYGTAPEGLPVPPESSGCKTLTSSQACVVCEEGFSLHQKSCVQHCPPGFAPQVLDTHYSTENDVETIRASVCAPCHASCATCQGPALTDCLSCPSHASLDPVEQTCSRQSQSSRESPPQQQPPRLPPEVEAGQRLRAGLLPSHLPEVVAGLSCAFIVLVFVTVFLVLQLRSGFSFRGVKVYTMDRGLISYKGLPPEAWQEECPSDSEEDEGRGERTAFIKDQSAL
nsP2 NS23 pep – selectivity test for CHIKV nsP2 protease inhibitors: endogenous NS2/3 peptide. shares compounds with nsP2pro inh. Purified CHIKV nsP2 protease, endogenous NS2/3 peptide cleavage. Potency, µM (top dose mostly 51 µM), for the others: top-dose activity change, negative = inhibition, most hits filed as inhibitors. 34% of 410 active. AID 1964103; also: nearly all actives have a fitted effect of over 55% in size
Papain cs – selectivity counter-screen for CHIKV nsP2 protease inhibitors: papain; Potency, µM (series often up to 51 µM), for the others: at the top dose activity change, negative = inhibition, most hits filed as inhibitors; AID 1964104; shares compounds with nsP2pro inh; 5% of 410 active; purified papain protease activity, enzymatic inhibition
nsP2pro conf qHTS – confirmation of CHIKV nsP2 protease inhibitors | shares compounds with nsP2pro inh | CHIKV nsP2 protease enzymatic activity, qHTS | Potency, µM (doses to about 25.5 µM), for inactives: at the highest dose activity change, negative = inhibition, usual class: inhibitors | 43% of 410 active; also: nearly all actives have a fitted effect of over 75% in size
HCV NS3 4A cs – inhibits HCV NS3/4A protease in an nsP2pro selectivity counterscreen | shares compounds with nsP2pro inh | HCV NS3/4A protease biochemical counterscreen | Potency, µM (highest dose often 50.9 µM), actives largely listed as inhibitors | 20% of 410 active | AID 1964106; also: nearly all actives have a fitted effect of over 55% in size
Starred values were filed as active, the others as inactive; i = inactive; u = inconclusive; ! = not confirmed by another sample; [ ] = dose if it differs, or a comment. Calls follow the shape of the full dose curve. % is scaled to controls: 0 for no effect and ±100 for the full control effect; potency is read from the fitted curve at half-maximal effect.

SMILES	nsP2pro inh	others
O=C(N[C@H]1C[C@@H](CO)N(CC2CCCCC2)C1)c1cccnc1	-20.3%
O=C(CCc1ccsc1)N1CCC2(CCCN(Cc3cccnc3)C2=O)C1 (stereo not drawn)	-5.8%
COc1ccc(C(=O)Nc2ccc(-c3nc4ccccc4[nH]3)cc2)cc1F	-11.1%
O=c1c(-c2ccc(O)cc2)coc2cc(O[C@@H]3O[C@H](CO)[C@@H](O)[C@H](O)[C@H]3O)ccc12	-12.4%
CC(CCC(=O)O)[C@H]1CC[C@H]2[C@@H]3CC[C@@H]4C[C@H](O)CC[C@]4(C)[C@H]3C[C@H](O)[C@]12C (stereo partly drawn)	-5.2%
C[C@H](C(=O)NC1CCCC1)N(C(=O)Cn1nnc(-c2ccc3c(c2)OCO3)n1)C1CCCCC1	3.6%
N#Cc1ccc(-c2ccc(CNc3ccc(N4CCN5CCCCC5C4)cc3)o2)cc1 (stereo not drawn)	-21.3%
Cc1ncc(CCCN(C)C)cc1Nc1ncc2c(n1)-c1ccc(C(F)(F)F)cc1NC(=S)C2	82.9%
O=C(N1CCCCC1Cc1ccccc1)n1cc(-c2ccc(-c3ccccc3)cc2)nn1 (stereo not drawn)	-8.7%
COc1ccc([S+](=O)([O-])Nc2ccc(-c3nc4ccccc4[nH]3)cc2)cc1OC	i
Cc1ccc(S(=O)(=O)Nc2cc(C(F)(F)F)ccc2C(=O)Nc2nc(-c3ccccc3)cs2)cc1	-3.2%
O=S(=O)(Nc1nccs1)c1ccc(NCc2cc(F)ccc2O)cc1	i
CCCSc1oc(-c2cccs2)nc1S(=O)(=O)c1ccc(C)cc1	-23.3%
COc1cccc(C(=O)Nc2ccc3nc(N4CCC(C)CC4)cc(C)c3c2)c1	7.7%
COC(=O)c1ccc2c(c1)[nH]c1ncnc(NCCCN3CCCCC3)c12	34.3%
C[S+](=O)([O-])N1CC2(CCN(Cc3ccc(Cl)cc3)C2)Cc2ccccc21 (stereo not drawn)	-1.7%
COc1cccc([S+](=O)([O-])N2CCC3(C2)C(=NC2CCCCC2)NC(=O)N3c2cc(F)cc(F)c2)c1 (stereo not drawn)	3.5%
Cc1cc2c(F)c(Oc3ncnn4cc(OC[C@@H](C)OC(=O)[C@H](C)N)c(C)c34)ccc2[nH]1	158.7%
COCCOc1cnc2ccn([C@H](C)c3nnc4c(F)cc(-c5cnn(C)c5)cn34)c(=O)c2c1	u	nsP2 cell sec=3.2%;NSP2 full ctr=-25.9%;Furin counter=-16.7%;nsP2 NS23 pep=-13.2%;Papain cs=3.5%;nsP2pro conf qHTS=u;HCV NS3 4A cs=i
Cc1cccc(NC(=O)c2cc(-c3ccc(C)c(C)c3)nc3ccccc23)c1	1.4%
CCOC(=O)c1cccc(NC(=O)CCSCCc2ccccn2)c1	-13.7%
O=C(NCC(c1cccnc1)N1CCc2ccccc2C1)c1ccc(F)c(F)c1 (stereo not drawn)	u	nsP2 cell sec=-12.0%
CC(=O)C1=C(O)[C@@H]2[C@H]3c4c[nH]c5cccc(c45)C[C@H]3C(C)(C)N2C1=O	-19.3%
CC1(C)O[C@H]2CC(=O)OC[C@@]23C1=C(O)C(=O)[C@]1(C)C3CC[C@@]2(C)[C@H](c3ccoc3)OC(=O)[C@H]3O[C@]321 (stereo partly drawn)	u	nsP2 cell sec=-0.2%[17.6 µM];NSP2 full ctr=-7.2%[17.3 µM];Furin counter=-2.6%[17.3 µM];nsP2 NS23 pep=i;Papain cs=-13.2%[17.2 µM];nsP2pro conf qHTS=9.6%[8.62 µM];HCV NS3 4A cs=u
CC(=O)Nc1ccc(CC(=O)N2CCC3(CCc4nn(Cc5ccccc5)c(=O)n4CC3)CC2)cc1	-3.1%
SMILES	nsP2pro inh	others
CC(=O)Nc1ccc(NC(=O)c2nc(S(=O)(=O)Cc3ccc(F)cc3)ncc2Cl)cc1	u	nsP2 cell sec=2.31µM*;NSP2 full ctr=u;Furin counter=1.6%;nsP2 NS23 pep=4.61µM*;Papain cs=-7.0%;nsP2pro conf qHTS=5.04µM*;HCV NS3 4A cs=i
COc1ccc2sc(NC(c3ccc(OC(F)F)cc3)c3ccc4cccnc4c3O)nc2c1 (stereo not drawn)	167.6%
CC1=NN(c2ccccc2)C(=O)C1	0.0351µM*!	nsP2 cell sec=-9.6%;NSP2 full ctr=-1.7%;Furin counter=-8.5%;nsP2 NS23 pep=-4.1%;Papain cs=-2.7%;nsP2pro conf qHTS=-3.8%;HCV NS3 4A cs=i
COC(=O)[C@@]1(O)C=CC[C@@H]2[C@@]3(C)C[C@@H](c4ccoc4)OC(=O)[C@H]3CC[C@]21C	2.72µM*	nsP2 cell sec=5.1%[33.5 µM];NSP2 full ctr=-23.4%[33.5 µM];Furin counter=1.8%[33.5 µM];nsP2 NS23 pep=3.8%[33.5 µM];Papain cs=0.9%[33.5 µM];nsP2pro conf qHTS=u;HCV NS3 4A cs=i
CC(C/C=C/C(C)(C)O)C1CCC(C)(O)C(O)C1 (stereo not drawn)	-16.4%
COc1ccc2nc(-c3ccc(OC)c(OC)c3)sc2c1	i
O=C1COc2ccc(-c3cccc(O)c3)nc2CN1Cc1ccc(C(F)(F)F)cc1	i
COc1ccc(Cl)cc1C(=O)Nc1ccc(-c2nnc3n2CCCCC3)cc1	-1.9%
CCSc1ncc(Cl)c(C(=O)Nc2ccc(S(=O)(=O)N(C)c3ccccc3)cc2)n1	-12.4%
O=C(c1cc(-c2ccco2)[nH]n1)N1CCSC(c2cc(F)ccc2F)CC1 (stereo not drawn)	3.16µM*	nsP2 cell sec=5.7%;NSP2 full ctr=5.8µM*;Furin counter=-9.0%;nsP2 NS23 pep=u;Papain cs=-19.3%;nsP2pro conf qHTS=8.96µM*;HCV NS3 4A cs=16.3µM*
COc1cc(C(=O)NC2CCN(C)CC2)ccc1Nc1ncc2c(n1)N(C1CCCC1)CC(F)(F)C(=O)N2C	118.0%
